# Tau filament bind: binds recombinant human tau filaments; P10636; recombinant tau filaments, thioflavin S fluorescence, 15 h; filaments grown with octadecylsulfate alongside compound; Potency, µM (top dose mostly 57.1 µM); actives 2% (n = 71,000); AID 596;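 note: actives lower thioflavin S fluorescence by blocking filaments or displacing dye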
# Target sequence (P10636 whole entry, looked up): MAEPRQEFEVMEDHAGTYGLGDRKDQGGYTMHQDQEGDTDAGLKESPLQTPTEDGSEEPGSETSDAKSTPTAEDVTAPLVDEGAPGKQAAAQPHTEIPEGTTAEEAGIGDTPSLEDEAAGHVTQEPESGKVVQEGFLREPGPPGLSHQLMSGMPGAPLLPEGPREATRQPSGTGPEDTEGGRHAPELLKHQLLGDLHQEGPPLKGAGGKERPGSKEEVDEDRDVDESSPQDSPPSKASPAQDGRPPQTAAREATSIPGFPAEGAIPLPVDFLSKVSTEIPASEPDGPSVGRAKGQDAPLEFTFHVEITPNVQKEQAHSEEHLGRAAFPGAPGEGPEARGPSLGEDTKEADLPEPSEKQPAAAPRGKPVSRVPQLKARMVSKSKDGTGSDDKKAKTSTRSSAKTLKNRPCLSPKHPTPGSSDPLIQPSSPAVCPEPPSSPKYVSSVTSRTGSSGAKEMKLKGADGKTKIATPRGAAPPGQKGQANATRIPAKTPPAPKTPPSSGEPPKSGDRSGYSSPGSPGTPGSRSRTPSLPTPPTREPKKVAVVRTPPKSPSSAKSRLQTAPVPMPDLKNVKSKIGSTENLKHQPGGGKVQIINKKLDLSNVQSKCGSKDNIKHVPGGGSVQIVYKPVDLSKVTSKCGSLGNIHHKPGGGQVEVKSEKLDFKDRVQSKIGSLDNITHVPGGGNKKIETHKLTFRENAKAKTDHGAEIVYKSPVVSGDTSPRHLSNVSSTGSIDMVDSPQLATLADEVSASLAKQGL
#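 Quantitative HTS: thioflavine S signal from ODS-induced tau filaments, excited at 450 nm, emission 510 nm. Conditions: 1 uM tau, 30 uM ODS, 15 h at 37 C, pH 7.4.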
# Hsp90 Hop PPI: changes Hsp90-Hop TPR2A binding signal, up or down; AlphaScreen TPR2A-His6 binding biotin-Hsp90 C-terminal peptide; Potency, µM (doses to about 57 µM); actives 0.44% (n = 71,000); active = well fitted curve in either direction with a large enough effect; inconclusive = small, poorly fitted or top-dose-only effect, or another doubt
# Pol III holo inh: DNA polymerase III holoenzyme inhibition; reconstituted DNA polymerase III holoenzyme replication, biochemical; Potency, µM (doses to about 57.1 µM); actives 0.25% (n = 71,000)
#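 Reconstituted *E. coli* holoenzyme (0.35 nM Pol III, 1 nM beta, 154 nM SSB, 2 nM primase) was preincubated with compound for 15 min at RT. Synthesis on 1.4 nM ssM13Gori ran 35 min, then was stopped with PicoGreen/EDTA and read as dsDNA fluorescence.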
# BRCT PPI red: disrupts BRCA1 BRCT binding to phosphoprotein, red fluorophore readout. P38398. BRCT-phosphopeptide binding, red fluorescence polarization. Potency, µM (series often up to 76.9 µM), hits mostly inhibitors. actives 0.03% (n = 75,000). AID 892
#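 Rhodamine-labelled pBACH1 10-mer (100 nM) bound to BRCT domain (100 nM) at pH 7.3; compounds incubated 12 min room temperature, polarization read. Free peptide defines full inhibition; unlabelled decapeptide titrated as control.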
# BRCT inh green: blocks human BRCA1 BRCT binding to phosphopeptide, green readout | P38398 | BRCA1 BRCT-phosphopeptide binding, green fluorescence polarization | Potency, µM (titrated, usually from 76.9 µM), usual class: inhibitors | actives 0.05% (n = 75,000) | AID 875
#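 Fluorescence polarization: His-tagged BRCT (~35 kDa BRCA1 C-terminus, 250 nM) bound to 100 nM fluorescein-labeled phosphorylated 10-aa BACH1 peptide, pH 7.3 phosphate buffer with DTT and Tween 20. Compounds incubated 12 min at room temperature; inhibition read as lowered polarization.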
# TsaE inh: displaces an ADP probe from E. coli YjeE (TsaE); purified YjeE enzyme, qHTS inhibition assay; actives 0.05% (n = 71,000); Potency, µM; P0AF67
#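 Purified YjeE (10 uM) with BODIPY Texas Red-labeled ADP probe (2 uM); compounds pin-transferred, 15 min at room temperature. Binding inhibition read as decreased fluorescence polarization; ADP titration as control.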
# A number is an active result; 0 = inactive; ? = inconclusive; - = not tested or not shown; [ ] = dose if it differs, or a comment. A selection: hits, their analogues and other compounds. The true share with any hit is near 2.4%. Unless noted, calls come from the whole dose curve; as a rule, active = well fitted curve in the direction sought with a large enough effect; inconclusive = small, poorly fitted or top-dose-only effect, or another doubt; inactive = no such curve, though single readings can be large; an effect the other way counts as inactive or inconclusive.
SMILES,Tau filament bind,Hsp90 Hop PPI,Pol III holo inh,BRCT PPI red,BRCT inh green,TsaE inh
COc1ccc(OC)c(Nc2cc(C(=O)NCCCN3CCOCC3)c3ccccc3n2)c1,10µM,0,0,0,0,0
CCOc1ccc(N2C(=O)CC(/C=C3/N(C)c4ccccc4C3(C)C)C2=O)cc1 (configuration not stated),25.1µM,0,0,0,0,0
Cc1cccc2sc(N)nc12,0,0,0,0,0,0
C=CCn1c(=O)/c(=C/c2ccc(Cl)cc2)s/c1=C(/C#N)c1nnc2n1CCCCC2,16µM,0,0,0,0,0
COCCNc1ncnc2ccc(-c3ccc(N(C)C)cc3)cc12,16µM,0,0,0,0,0
COc1ccc2c(c1)Sc1ccccc1N2CCN(C)C,16µM,?,0,0,0,0
CC(C)=CCl,0,0,0,0,0,0
CC(C)c1ccc(CNc2ccc(N3CCOCC3)cc2)cc1,25µM,?,0,0,0,0
Cc1nn(-c2ccccc2)c2nc(-c3ccncc3)cc(C(=O)NCc3ccco3)c12,31.6µM,0,0,0,0,0
CC(CCN)(CCN)[N+](=O)[O-],0[11.4 µM],0[11 µM],0[11.4 µM],0[15.4 µM],0[15.4 µM],0
CCc1c2c(nc3cccc(OC)c13)OC(CC)C2 (configuration not stated),0,0,0,0,0,0
Cc1nn(-c2ccccc2)c(C)c1C(=O)OCC(=O)NCc1ccco1,0,0,?,0,0,0
CN(C)CC(C)(C)CN1c2ccccc2Sc2ccccc21,0[11.4 µM],0[11 µM],0[11.4 µM],0[15.4 µM],0[15.4 µM],0
Clc1cc(Cl)cc(Cl)c1,0,0,0,0,0,0
CCOC(=O)[C@]1(C(NC(=O)OC)c2cccc(C)c2)CCCC1=O (some centres not stated),-,-,-,0[15.4 µM],0[15.4 µM],-
CC(=O)c1ccc2c(c1)N(CCCN(C)C)c1ccccc1S2,3.2µM,0,0,0,0,0
N=C1[C@@H](O)[C@]2(I)c3ccccc3N3C(=N)[C@H](O)[C@@H]4c5ccccc5N1[C@@H]4[C@@H]32,1µM,0[11 µM],0[11.4 µM],0[15.4 µM],0[15.4 µM],0
CCN(CC)C(=O)CSc1nc(C)cc(-c2cccs2)c1C#N,0,0,0,0,0,0
CC(C)CN(C(=O)c1ccc(=O)n(C)n1)c1nc2ccccc2s1,25µM,?,0,0,0,0
C[C@@H](COc1ccc(/C=C\c2ccccc2)cc1)[N+](C)(C)C,0,0,0,0,0,0
Cc1c(Cl)cccc1NC(=O)c1cc(-c2ccc(O)cc2)on1,0,0,0,0,0,0
Cc1ccc(NC(=O)CSCC(N)=O)cc1C,3.2µM,?,0,0,0,0
COc1ccc(C2c3c(oc4ccccc4c3=O)C(=O)N2c2ccc(C)cn2)cc1OC (configuration not stated),6.31µM,0,0,0,0,0
Cc1cc(C)c2nc3s/c(=C/c4ccc5c(c4)n(C)c(=O)n5C)c(=O)n3c2c1,25µM,0,0,0,0,0
CCCn1c(-c2ccc(F)cc2)nc2c(NCCCCN(CC)CC)nc(C)nc21,0,0,0,0,0,0
SMILES,Tau filament bind,Hsp90 Hop PPI,Pol III holo inh,BRCT PPI red,BRCT inh green,TsaE inh
Cc1cccc(C)c1N1C(=O)c2ccccc2C1=O,0,0,0,0,0,0
OCCCCNc1cccc2ccccc12,25.1µM,0,0,0,0,0
C=CCn1c(SCC(=O)Nc2ccc(N(C)C)cc2)nnc1-c1cccc(C)c1,25µM,0,0,0,0,0
O=C(O)c1ccc(OCc2ccccc2)c(Cl)c1,0[11.4 µM],0[11 µM],0[11.4 µM],0[15.4 µM],0[15.4 µM],0
CN(C)c1ccc(-c2ccc3ncnc(NCc4ccccc4)c3c2)cc1,2.5µM,0,0,0,0,0
Cc1nnc2n(-c3ccc(Cl)cc3)c(=O)c3c4c(sc3n12)CN(C)CC4,-,-,-,0,0,-
NC(=O)NC(N)=O,0,0,0,0,0,0
O[C@@H](c1cc([C@@]23C[C@H]4CC[C@@H]2C[C@H](C4)C3)nc2c(Cl)cc(Cl)cc12)[C@@H]1CCCCN1,0[11.4 µM],0[11 µM],0[11.4 µM],0[15.4 µM],0[15.4 µM],0
O=S(=O)(Nc1cccnc1)c1cccc2cccnc12,0,0,0,0,0,0
COC(=O)CC[C@@H](C)[C@H]1CC[C@H]2[C@H]3CC[C@H]4C[C@@H]5CC[C@@]4(C)C3(O5)[C@@H](Br)[C@@H](Br)[C@@]12C,0[11.4 µM],0[11 µM],0[11.4 µM],0[15.4 µM],0[15.4 µM],0
C=CCOC(=O)C(C#N)c1nc2ccccc2nc1N1CCN(Cc2ccc3c(c2)OCO3)CC1 (configuration not stated),1.3µM,0,0,0,0,0
O=C(O)c1[nH]c2c([N+](=O)[O-])cc([N+](=O)[O-])cc2c1C(=O)O,0[11.4 µM],0[11 µM],0[11.4 µM],0[15.4 µM],0[15.4 µM],0
Cc1cccc(NC(=O)C2CCN(S(=O)(=O)c3cccc4nsnc34)CC2)n1,0,0,0,0,0,0
O=C(O)c1ccc(C(=O)O)c(C(=O)O)c1.[NH-][C@@H]1CCCC[C@@H]1[NH-].[Pt],0[11.4 µM],0[11 µM],0[11.4 µM],0[15.4 µM],0[15.4 µM],0
O=C1c2c(O)cc(O)cc2O[C@@H](c2ccc(O)c(O)c2)[C@H]1O,0,?,0,0,0,0
Nc1ncnc2c1ncn2[C@@H]1O[C@@H](C(=O)NC2CC2)[C@H](O)[C@@H]1O,0,0,0,0,0,0
Oc1cc(O)c2c(c1)O[C@H](c1ccc(O)c(O)c1)[C@@H](O)[C@@H]2c1c(O)cc(O)c2c1O[C@@H](c1ccc(O)c(O)c1)[C@H](O)C2,0[11.4 µM],0[11 µM],0.63µM,0[15.4 µM],0[15.4 µM],0
O=C(O)CCCCn1ccc(=O)[nH]c1=O,0[11.4 µM],0[11 µM],0[11.4 µM],0[15.4 µM],0[15.4 µM],0
Cc1ccc2c(c1)N(CC(=O)NCC1COc3ccccc3O1)C(=O)CO2 (configuration not stated),0,0,0,0,0,0
Cc1ccc2[nH]c3c(c2c1)CCc1cn[nH]c1-3,7.94µM,0,0,0,0,0
N=C(N)SCCc1ccc(OCc2ccc([N+](=O)[O-])cc2)cc1,32µM,0,0,0,0,0
COCCn1c(=O)c(-c2cc(F)cc(F)c2)nc2cnc(Oc3ccccc3)nc21,?,0,0,0,0,0
COc1cccc2c1C(=O)c1c(O)c3c(c(O)c1C2=O)C[C@](O)(C(=O)CO)C[C@H]3O[C@@H]1C[C@H](N)[C@H](O)[C@H](C)O1,5.01µM,0,0.794µM,?,0,0
Cc1cccc(Nc2ccccc2C(=O)O)c1C,0,0,2.5µM,0,0[3.08 µM],0
COCCn1c(=O)c(-c2cc(F)cc(F)c2)nc2cnc(Oc3ccc(OC)cc3)nc21,15.8µM,0,0,0,0,0
FC(F)(F)c1cc(CO[C@@H]2CCCN[C@H]2c2ccccc2)cc(C(F)(F)F)c1,0,0,0,0,0,0

# Source: PubChem BioAssay
